Test results as given in PubChem BioAssay AID1159580 (chemical genetic matrix, 2015).
“And” between values parts separate entries of the source, which are not always exact repeats. Equal values may be shown once. Screen size: about 5,500 compounds; about 2,000 (36%) were called active. Not shown: some 18% with an inconclusive outcome. Cut-off read from the data, not from the text of the source: active = normalized growth mostly below about 0.91 (no sharp cut-off); inconclusive = no clear call, values can overlap the other calls; inactive = mostly above about 0.92. This is one part of the list.

Assay: chemical genetic growth profiling, strain panel (AID 1159580);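 note: tested at 20 µM; growth read once vehicle control cultures reached saturation at 30 °C; 1 = growth at the plate median or of vehicle wells; lower values mean less growth of the strain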
Conditions: S. cerevisiae deletion strains, growth OD

Measured: normalized growth

C[C@@H]1CC2C3CCC4=CC(=O)C=C[C@]4(C)[C@@]3(F)[C@@H](O)C[C@]2(C)[C@@]1(O)C(=O)COP(=O)(O)O (stereo partly drawn)
inactive: locus YAL021C, strain ccr4, hits give low values 0.961 | locus YAL026C, strain drs2, hits give low values 0.985 | locus YAL030W, strain snc1, hits give low values 0.996 | locus YBL061C, strain skt5, hits give low values 0.978 | locus YBR009C, strain hhf1, hits give low values 0.976 | locus YBR021W, strain FUR4, hits give low values 1.02 | locus YBR023C, strain chs3, hits give low values 0.981 | locus YBR171W, strain sec66, hits give low values 0.944 | locus YBR229C, strain ROT2, hits give low values 1 | locus YBR231C, strain swc5, hits give low values 0.955 | locus YBR279W, strain paf1, hits give low values 0.989 | locus YCL011C, strain gbp2, hits give low values 0.997 | locus YCL016C, strain dcc1, hits give low values 1.02 | locus YCL029C, strain bik1, hits give low values 1.01 | locus YCL061C, strain MRC1, hits give low values 0.971 | locus YCL069W, strain vba3, hits give low values 0.996 | locus YCR088W, strain abp1, hits give low values 0.975 | locus YDL005C, strain med2, hits give low values 0.987 | locus YDL035C, strain GPR1, hits give low values 1.03 | locus YDL040C, strain nat1, hits give low values 0.964 | locus YDL074C, strain BRE1, hits give low values 1.02 | locus YDL101C, strain DUN1, hits give low values 1.01 | locus YDL134C, strain PPH21, hits give low values 1.02 | locus YDL185W, strain tfp1, hits give low values 1 | locus YDL192W, strain arf1, hits give low values 1.01 | locus YDR001C, strain nth1, hits give low values 0.94 | locus YDR069C, strain doa4, hits give low values 0.942 | locus YDR101C, strain arx1, hits give low values 0.996 | locus YDR137W, strain rgp1, hits give low values 0.97 | locus YDR159W, strain sac3, hits give low values 0.961 | locus YDR162C, strain NBP2, hits give low values 1.02 | locus YDR195W, strain ref2 0.936 | locus YDR297W, strain sur2, hits give low values 0.979 | locus YDR318W, strain mcm21, hits give low values 0.992 | locus YDR334W, strain swr1, hits give low values 0.943 | locus YDR335W, strain msn5, hits give low values 0.949 | locus YDR388W, hits give low values 1 | locus YDR392W, strain spt3, hits give low values 1.06 | locus YDR502C, strain sam2, hits give low values 1.01 | locus YEL003W, strain gim4, hits give low values 0.98 | locus YEL037C, strain rad23, hits give low values 0.978 | locus YEL061C, strain CIN8 (second series), hits give low values 0.961 | locus YEL061C, strain CIN8, hits give low values 1.01 | locus YER015W, strain faa2, hits give low values 0.98 | locus YER016W, strain bim1, hits give low values 1.02 | locus YER110C, hits give low values 1.01 | locus YER111C, strain swi4, hits give low values 0.98 | locus YER155C, strain BEM2 (second series), hits give low values 0.972 | locus YER155C, strain BEM2, hits give low values 1.01 | locus YER167W, strain BCK2, hits give low values 1.01 | locus YFR010W, strain ubp6, hits give low values 0.936 | locus YGL078C, strain dbp3, hits give low values 1.01 | locus YGL086W, strain mad1, hits give low values 1.02 | locus YGL167C, strain pmr1, hits give low values 0.954 | locus YGL173C, strain kem1, hits give low values 1 | locus YGL227W, strain vid30, hits give low values 0.972 | locus YGL240W, strain doc1, hits give low values 0.957 | locus YGL248W, strain PDE1, hits give low values 0.998 | locus YGL253W, strain hxk2, hits give low values 0.99 | locus YGR135W, strain pre9, hits give low values 1 | locus YGR229C, strain SMI1, hits give low values 1.01 | locus YGR252W, strain gcn5, hits give low values 0.929 | locus YHR013C, strain ard1, hits give low values 1 | locus YHR027C, strain rpn1, hits give low values 0.982 | locus YHR030C, strain SLT2, hits give low values 1.01 and 0.995 | locus YHR079C, strain IRE1 (second series), hits give low values 0.992 | locus YHR079C, strain IRE1, hits give low values 1 | locus YHR094C, strain hxt1, hits give low values 1 | locus YHR129C, strain ARP1, hits give low values 1.01 | locus YHR142W, strain chs7, hits give low values 0.976 | locus YHR200W, strain rpn10, hits give low values 1 | locus YIL066C, strain RNR3, hits give low values 1.03 | locus YIL073C, strain SPO22, hits give low values 1.02 | locus YIL125W, strain kgd1, hits give low values 0.994 | locus YIR030C, strain dcg1, hits give low values 1.01 | locus YJL092W, strain hpr5, hits give low values 0.987 | locus YJL095W, strain BCK1 (second series), hits give low values 0.982 | locus YJL095W, strain BCK1, hits give low values 1.01 and 0.997 | locus YJL115W, strain asf1, hits give low values 0.959 | locus YJL129C, strain trk1, hits give low values 0.942 | locus YJL134W, strain LCB3, hits give low values 1.01 | locus YJL154C, strain vps35, hits give low values 0.952 | locus YJL164C, strain tpk1, hits give low values 1.02 | locus YJL166W, strain qcr8, hits give low values 0.917 | locus YJL168C, strain set2, hits give low values 0.992 | locus YJL187C, strain SWE1 (second series), hits give low values 1.01 | locus YJL187C, strain SWE1, hits give low values 0.988 | locus YJR043C, strain POL32, hits give low values 1.02
